# Source: ChEMBL document CHEMBL3988442, “University of Dundee, Small-Polar-MMV Screening Library” (2021)
# About 13,000 (27%) of roughly 48,000 compounds showed an effect of 50% or more. The list shows a part of the results.
# Test system: Wolbachia pipientis
# Experiment: Anti-Wolbachia Cell-Based Screen
# Assay type: functional
# Set-up: scale not given: in the data most compounds retested in dose-response had high values
# Conditions: 5 µM
row,Compound,Percent Effect [%]
1,CC(C)c1nnc(CN2CCN(C(C)c3nc(C4CC4)no3)CC2)o1 (stereo not drawn),138.5
2,C[C@@H]1CN(C2CCN(Cc3nn(C)c4cccc(Cl)c34)CC2)C[C@H](C)O1,24.58
3,Fc1ccc(CN2CCC3(CCCN(c4nncs4)C3)C2)cc1.O=C(O)C(F)(F)F (stereo not drawn),5.699
4,Cc1ccc(OCC2CCCN(C(=O)CN3CCOCC3)C2)cc1 (stereo not drawn),-2.27
5,CNc1cc2c(nn1)CCN(C(=O)c1ccc(-n3cccn3)nc1)C2,108.2
6,COC(=O)c1ccc(N2CCC(C(O)c3ccccc3)CC2)nn1 (stereo not drawn),-10.77
7,CCCN(CCO)C(=O)C1CCC(=O)N(Cc2ccc(Cl)cc2)C1 (stereo not drawn),-2.566
8,CNC(=O)c1ccc(C2CN(C(=O)c3coc(C)n3)CCO2)nc1 (stereo not drawn),128.9
9,CCOCc1nc(CSc2ccncc2)n(C)n1,-5.223
10,Cc1csc(N2CCCN(C(=O)c3c(C)oc(C)c3C)CC2)n1,12.08
11,CCN(C)c1ccc(CNS(=O)(=O)C2CCOCC2)cc1F,3.098
12,CCC(C)N(Cc1ccncc1)Cc1cccc(Cn2cccn2)c1 (stereo not drawn),-14.79
13,CS(=O)(=O)CC(=O)N1C[C@@H]2COC[C@]2(c2nnc(C3CC3)o2)C1,-25.79
14,O=C(c1ccncc1F)N1C[C@H]2CC[C@@H]1CN(Cc1cccnc1)C2,-17.68
15,Cc1ccc(CN2CCc3ncnc(C4CC4)c3CC2)s1.O=C(O)C(F)(F)F,-13.47
16,CC(C)CCC(=O)Nc1ncn(CC(=O)N2CCCCCC2)n1,-19.43
17,CCCS(=O)(=O)c1ccc(N2CCN(c3ccccn3)CC2)nn1,2.245
18,CC(=O)CC(C)(C)NC(=O)CCN(C)Cc1ccc(Cl)s1,13.53
19,CN(Cc1cccc(OCCO)c1)Cc1cccc2ncccc12,95.97
20,COCC(=O)N1CCC2(CCCN(Cc3cnn(C)c3)C2)C1 (stereo not drawn),0.82
21,CCOCc1nc(N2CCOCC2)sc1C(=O)NCc1ccco1,132.8

row,Compound,Percent Effect [%]
1,Cc1nc(COc2ccc(OC(C)C(N)=O)cc2)oc1C (stereo not drawn),1.86
2,CCOc1ccccc1OC1CCN(C(=O)c2nc(=O)[nH][nH]2)CC1,-16.56
3,CCS(=O)(=O)N1CCc2onc(CNc3ncccn3)c2C1,3.304
4,Cn1nc(CNC(=O)C2CC2)cc1C1CC1,4.922
5,CCC(C)(O)CNc1ccc(S(=O)(=O)C(F)F)cc1 (stereo not drawn),-17.2
6,CCN(CC)CCn1cc(NC(=O)Nc2ccccc2OC)cn1,2.741
7,COc1ccc(F)cc1C[S+]([O-])CC(=O)NCc1ccccc1 (stereo not drawn),-20.74
8,O=C(NC1=NCCS1)C1CSCN1C(=O)C1CCCC1 (stereo not drawn),-6.178
9,COCC(=O)N1CC(C(=O)NCC2CC2)C2(CCOCC2)C1 (stereo not drawn),104.6
10,COCc1noc(-c2ccc(N3CCCCC3CO)nc2)n1 (stereo not drawn),-1.816
11,COCCN(C(=O)c1ccccn1)c1nc2c(s1)CCc1c-2cnn1C,88.66
12,CC(=O)NCCn1ccnc1-c1cccc(C(C)N(C)C)c1 (stereo not drawn),4.198
13,CCc1nc(CN2CCCN(c3nccs3)CC2)no1,1.816
14,CS(=O)(=O)NCC1CCCCN1Cc1ccccc1C#N (stereo not drawn),1.848
15,CNC(=O)C(C)NC(=O)c1ccc(Oc2cccnc2)cc1 (stereo not drawn),-6.707
16,Cn1ccc(C(=O)NC2CCC23CCN(Cc2nccs2)CC3)c1 (stereo not drawn),125.2
17,Cc1ccc(CN2C[C@H]3CC[C@@H]2CN(Cc2[nH]cnc2C)C3)o1,6.692
18,CNc1nc(C(=O)N2CCCC(c3nccn3CC3CCC3)C2)cs1 (stereo not drawn),4.458
19,O=S(=O)(CCSc1nccn1C1CC1)c1ccccc1,2.896
20,Cc1cnccc1CN(C)Cc1c[nH]nc1-c1ccc(F)cc1F,-6.627
21,CCn1ncc2c1C(COC)CN(Cc1cnn(C)c1)C2 (stereo not drawn),98.55

row,Compound,Percent Effect [%]
1,CS(=O)(=O)N1CCCC1c1ccnc2nccn12 (stereo not drawn),122.4
2,CN1CCCN(C[C@@H]2CN(c3nc(C(N)=O)cs3)C[C@@H]2CO)CC1,120.2
3,CC(C)c1cc(NCc2csc(N(C)C)n2)nc(N)n1,-34.84
4,CC(C)c1ncc2c(n1)CN(Cc1nc(Cc3ccccc3)no1)CC2,-0.3417
5,CC(C)OCCCNC(=O)[C@@]12CNC[C@@H]1CN(S(C)(=O)=O)C2,4.002
6,CCNC(=O)N1CCCC(C(=O)c2cccc(OC(C)C)c2)C1 (stereo not drawn),17.22
7,CCCn1ccc(C(=O)N2CCC(C)CC2)n1,-7.324
8,CCc1ncc(CN2C[C@@H]3C[C@@H](O)CN3C[C@@H]2Cc2ccccc2)cn1,90.44
9,Cc1ccc(CN2CC[C@@H]3CN(S(C)(=O)=O)CCO[C@@H]3C2)o1,-7.086
10,CN(Cc1nc(COc2ccccc2)no1)CC1Cc2ccccc2O1 (stereo not drawn),-1.217
11,Cc1nc(CN2CC(CCCc3ccccn3)(C(=O)N(C)C)C2)co1,55.58
12,CCN(CC)c1ccc(NS(=O)(=O)c2cncc(F)c2)cn1,-6.269
13,Cc1nc(C)n(C2CCCN(C(=O)CCCc3ccccn3)C2)n1 (stereo not drawn),81.77
14,COc1ccc(CNCc2cc(Br)c3c(c2)OCO3)cc1,-3.854
15,CCn1ccnc1CN1CCN(CC(=O)NC(C)(C#N)C2CC2)CC1 (stereo not drawn),-16.24
16,CCc1c(C(=O)N2CC(C)OC(C)(C)C2)cnn1-c1ccccn1 (stereo not drawn),-9.37
17,O=C(CC1CCCC1)N1CC[C@H]2[C@H]1CCN2c1nncs1.O=C(O)C(F)(F)F,10.49
18,Cc1cccc(C2(C(=O)NCC(C)CN3CCCC3=O)CC2)c1 (stereo not drawn),-2.528
19,Cc1ccsc1CN1CCc2c(nc(N3CCCCC3C)[nH]c2=O)C1 (stereo not drawn),117.5
20,Cc1cc(C(=O)NS(=O)(=O)Cc2ccon2)c(C)o1,30.96
21,COc1ccc(NC(=O)c2ccco2)c(N2CCN(C(C)=O)CC2)n1,-1.999
